# Publication PMC6340896
# Tests used:
# Assay in all cases: cross-link between two proteins; affinity purification or IP with mass spectrometry; cross-linking mass spectrometry
# [1] = target: Ribosomal RNA-processing protein 15 (UniProt Q06511)
# [2] = target: Ribosome biogenesis protein BRX1 (UniProt Q08235)
# [3] = target: Ribosome biogenesis protein NSA1 (UniProt P53136)
# [4] = target: Ribosome biogenesis protein SSF1 (UniProt P38789)
# [5] = target: Ribosome production factor 1 (UniProt P38805)
# Sequence of UniProt Q08235 (Q08235 whole entry): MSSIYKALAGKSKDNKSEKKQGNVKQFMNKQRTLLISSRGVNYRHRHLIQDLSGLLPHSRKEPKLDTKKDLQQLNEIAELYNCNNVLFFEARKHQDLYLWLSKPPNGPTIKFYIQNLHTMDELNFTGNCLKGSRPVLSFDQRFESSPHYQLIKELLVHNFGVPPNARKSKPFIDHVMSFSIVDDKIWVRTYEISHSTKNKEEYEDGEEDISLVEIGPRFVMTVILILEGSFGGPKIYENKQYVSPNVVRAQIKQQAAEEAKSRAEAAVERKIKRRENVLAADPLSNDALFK
# Sequence of Ribosome production factor 1, P38805 (P38805 whole entry): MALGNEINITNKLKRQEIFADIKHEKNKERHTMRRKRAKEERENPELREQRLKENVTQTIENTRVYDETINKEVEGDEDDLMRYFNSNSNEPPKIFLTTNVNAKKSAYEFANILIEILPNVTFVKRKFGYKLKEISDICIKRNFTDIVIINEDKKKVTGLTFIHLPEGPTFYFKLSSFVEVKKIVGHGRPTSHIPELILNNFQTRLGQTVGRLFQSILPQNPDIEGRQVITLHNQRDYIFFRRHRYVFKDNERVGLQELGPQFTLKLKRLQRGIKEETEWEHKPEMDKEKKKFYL
# Sequence of UniProt P53136 (P53136 whole entry): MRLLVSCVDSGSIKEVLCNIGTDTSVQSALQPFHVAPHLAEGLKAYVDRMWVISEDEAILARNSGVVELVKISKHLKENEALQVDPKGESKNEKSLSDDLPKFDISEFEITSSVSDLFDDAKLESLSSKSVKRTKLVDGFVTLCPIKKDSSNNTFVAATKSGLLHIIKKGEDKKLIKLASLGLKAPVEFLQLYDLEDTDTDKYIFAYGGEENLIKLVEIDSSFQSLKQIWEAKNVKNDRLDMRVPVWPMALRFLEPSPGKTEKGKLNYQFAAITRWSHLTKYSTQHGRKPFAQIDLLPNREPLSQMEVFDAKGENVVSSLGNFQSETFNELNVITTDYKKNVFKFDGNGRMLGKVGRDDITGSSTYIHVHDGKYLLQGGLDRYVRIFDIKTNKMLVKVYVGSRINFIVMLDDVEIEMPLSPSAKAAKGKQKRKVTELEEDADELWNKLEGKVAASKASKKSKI
# Sequence of UniProt Q06511 (Q06511 whole entry): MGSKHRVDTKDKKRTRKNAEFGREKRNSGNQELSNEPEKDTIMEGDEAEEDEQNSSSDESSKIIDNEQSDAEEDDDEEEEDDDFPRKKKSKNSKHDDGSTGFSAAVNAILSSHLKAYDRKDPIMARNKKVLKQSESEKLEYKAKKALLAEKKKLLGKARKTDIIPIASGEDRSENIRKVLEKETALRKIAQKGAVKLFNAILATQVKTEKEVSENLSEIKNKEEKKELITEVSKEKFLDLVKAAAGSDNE
# Sequence of Ribosome biogenesis protein SSF1, P38789 (P38789 whole entry): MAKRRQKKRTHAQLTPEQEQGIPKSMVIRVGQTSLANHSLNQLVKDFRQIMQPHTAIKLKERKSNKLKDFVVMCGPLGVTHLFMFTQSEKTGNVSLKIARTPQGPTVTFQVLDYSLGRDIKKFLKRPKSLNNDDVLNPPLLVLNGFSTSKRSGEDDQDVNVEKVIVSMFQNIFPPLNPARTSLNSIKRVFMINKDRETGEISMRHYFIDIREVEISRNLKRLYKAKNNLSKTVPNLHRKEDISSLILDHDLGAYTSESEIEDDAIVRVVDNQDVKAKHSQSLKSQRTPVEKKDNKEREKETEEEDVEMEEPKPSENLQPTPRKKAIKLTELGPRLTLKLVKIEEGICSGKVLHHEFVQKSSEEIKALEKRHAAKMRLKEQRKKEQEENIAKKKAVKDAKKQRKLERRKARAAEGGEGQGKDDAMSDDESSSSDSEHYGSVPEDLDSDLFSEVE
substance,measurement,setting,value
"Ribosome biogenesis protein SSF1, P38789",listed as a hit,[1],yes
same,listed as a hit,[2],yes
"Ribosome production factor 1, P38805",listed as a hit,[3],yes
"Large ribosomal subunit protein uL29A, P0CX84",listed as a hit,[4],yes
"Large ribosomal subunit protein uL22A, P05740",listed as a hit,[5],yes
